Records with an inconclusive call do not appear. Entries that show only a call come without a potency. A number with no mark means an inactive call. Calls of active or inactive are those of the source. Calls come from the whole dose curve; as a rule, active = well fitted cell-killing curve with a large enough effect in the repeat runs; inconclusive = weak or mixed curves; inactive = flat fitted curve, though single readings scatter.

Consider 40 compounds from PubChem BioAssay (Tox21).
Potency is the fitted concentration of half-maximal effect.

This experiment can be described thus: qHTS assay to identify small molecule antagonists of the estrogen related receptor (ERR) signaling pathway from Tox21 library - cell viability counter screen (AID 1224834). Note: nearly all actives have a fitted effect of over 30% in size. The following applies: ERR reporter cells viability, CellTiter-Fluor, 17.5 h; series mostly up to 92.4 µM. From the text: National Center for Advancing Translational Sciences [NCATS]
NIH Chemical Genomics Center [NCGC]
U.S. Environmental Protection Agency [EPA]
National Institutes of Environmental Health Sciences [NIEHS]
National Toxicology Program [NTP]
U.S. Food and Drug Administration [FDA]
Estrogen related receptors (ERRs), the first orphan nuclear receptors discovered, play an important role in the control of cellular energy metabolism. ERRs are required for high-energy production in response to the environmental challenges. ERR-alpha was also identified as an adverse marker for breast cancer progression; ERR-alpha-positive tumors have a poor prognosis. To screen and to identify environmental compounds that perturb the ERR signaling pathways could provide valuable information for potential therapeutic or preventive measures in the treatment of metabolic disease. To differentiate true ERR antagonists or agonist from cytotoxic substances, the assay is multiplexed with cell viability assay.
Tox21 Assay Protocol Summary:
The ERR cells were dispensed at 2,000 cells/5 ul/well in 1536-well white plates using a Multidrop dispenser. After the assay plates were incubated at a 37 C/5% CO2 incubator for 6 hours, 23 nL of compounds dissolved in DMSO, positive and negative controls or DMSO only was transferred to the assay plate by a pin tool. The plates were incubated at 37 C for 17.5 hours. 1 ul/well of CellTiter-Fluor reagent was added into the assay plates using a Flying Reagent Dispenser. After 30-minute incubation at 37 C/5% CO2, the fluorescence intensity in the plates was measured using a ViewLux plate reader.
With `C[C@@H](c1ncncc1F)C(O)(Cn1cncn1)c1ccc(F)cc1F` (stereo not given in full), the Potency entry is “inactive”. In the case of `COc1cc2nc(Cl)nc(N)c2cc1OC`, the Potency entry was “inactive”. For the compound `NC(=O)C(c1ccccc1)(c1ccccc1)[C@@H]1CCN(CCc2ccc3c(c2)CCO3)C1`, the Potency entry is “inactive”. As to `CCC(=O)O[C@]1(C(=O)CCl)[C@@H](C)C[C@H]2[C@@H]3CCC4=CC(=O)C=C[C@]4(C)[C@@]3(F)[C@@H](O)C[C@@]21C`, the Potency result is “inactive”. Take `CCCCC(=O)OCC(=O)[C@H]1[C@H](C)C[C@H]2[C@@H]3C[C@H](F)C4=CC(=O)C=C[C@]4(C)[C@@]3(F)[C@@H](O)C[C@@]21C`: the Potency entry is “inactive”. Take `COc1cccc(N(C)C(=S)Oc2ccc3c(c2)CCCC3)n1`: the Potency result was “inactive”. On the same count and under the same terms, under `Cc1cccc(C)c1NC(=O)CN(CC(=O)O)CC(=O)O` stands “inactive”; under `CN(C)c1ccc(CCO)cc1`, “inactive”.

Take `CC1=CCCC(C)(C)C12CCC(C)O2` (stereo not given): the Potency result was “inactive”. As for `CNC(=O)CN(CCN(CCN(CC(=O)[O-])CC(=O)NC)CC(=O)[O-])CC(=O)[O-].O.[Gd+3]`, the Potency entry is “inactive”.

Regarding `C/C=C/C(=O)CC`, the viability change, negative = cytotoxic is 3.2% [at 19 µM].

With `O=C(O)c1ccccc1Cl`, the Potency entry was “inactive”. Same read-out and setting: under `CCOC(=O)C(O)c1ccccc1` (stereo not given) stands “inactive”; under `Cc1oc2c(NC(=O)c3c(Cl)cccc3Cl)cccc2c1C(C)(C)O`, 43.3 µM (active). Turning to `C=C(C)C(=O)OCCO`, the Potency result was “inactive”.

Take `Cc1cc(N)c2cc(NC(=O)Nc3ccc4nc(C)cc(N)c4c3)ccc2n1`: the Potency entry was “inactive”.

Turning to `CCCCO`, the Potency entry was “inactive”.

On to `c1cc(CCCc2ccncc2)ccn1`, for which the Potency entry is “inactive”.

As to `CCc1cc(C2=C(C(=O)O)N(c3ccccc3C(F)(F)F)S(=O)(=O)c3ccccc32)cc2c1OCO2`, the Potency is 7.61 µM (active).

Take `CCCCCCCCCc1ccc(OCCOCCO)cc1`: the Potency is 10.2 µM (active). In the case of `CCCCOC(=O)CCCCCCCC(=O)OCCCC`, the Potency result is “inactive”. Regarding `OC(C#CCN1CCCC1)(c1ccccc1)c1ccccc1`, the Potency result was “inactive”. Regarding `Cc1cc(C(=O)O)ccc1[N+](=O)[O-]`, the Potency entry is “inactive”. On to `C=C1[C@H]2CC[C@@H]3[C@H]2C(C)(C)CCC[C@]13C`, for which the Potency result is “inactive”. For the compound `CCCCCCCCCCCC(=O)OC[C@@H](O)[C@H]1OC[C@H](OCCO)[C@H]1OCCO`, the Potency entry was “inactive”. On the same count and under the same terms, under `O=C1CCC(=O)O1` stands “inactive”. On the same count and under the same terms, under `O=C(O)c1nc(Cl)c(Cl)c(Cl)c1Cl` stands “inactive”.

For `N=c1ccn2c(n1)O[C@H]1[C@H](O)[C@@H](CO)O[C@H]12`, the Potency entry was “inactive”. For the compound `c1ccc(-c2ccccn2)nc1`, the Potency result is “inactive”. On to `O=CC1CC=CCC1` (stereo not given), for which the Potency entry was “inactive”. Still for that read-out and setting: the entry for `Nc1ccc(S(=O)(=O)Nc2ccccc2)cc1` is “inactive”. Still for that read-out and setting: the entry for `C/C=C(/C(=C/C)c1ccc(OC(C)=O)cc1)c1ccc(OC(C)=O)cc1` is “inactive”; for `CCCCCCCCCCO[C@@H]1O[C@H](CO)[C@@H](O)[C@H](O)[C@H]1O` it is “inactive”. With `CC[N+](C)(CC)CCOC(=O)C(O)(c1ccccc1)C1CCCCC1` (stereo not given), the Potency entry was “inactive”.

For `CC(C)C[C@H]1C(=O)N2CCC[C@H]2[C@]2(O)O[C@](NC(=O)[C@@H]3C=C4c5cccc6[nH]c(Br)c(c56)C[C@H]4N(C)C3)(C(C)C)C(=O)N12`, the Potency was 18.4 µM (active). `CCCCCCOC(=O)NC(=N)c1ccc(NCc2nc3cc(C(=O)N(CCC(=O)OCC)c4ccccn4)ccc3n2C)cc1`: the Potency was 29.8 µM (active). In the case of `CCN(CC)c1ccc2c(-c3ccccc3C(=O)O)c3ccc(=[N+](CC)CC)cc-3oc2c1`, the Potency is 7.7 µM (active). For the compound `CC1(c2ccccc2)OC(C(=O)O)=CC1=O` (stereo not given), the Potency entry is “inactive”. For `CCNc1cc(O)ccc1C`, the Potency result was “inactive”. With `CCOC(=O)Cc1cccc2ccccc12`, the Potency entry is “inactive”.
